# According to PubChem BioAssay AID2517 (National Center for Advancing Translational Sciences (NCATS), 2010):
# “And” between values parts separate entries of the source, which are not always exact repeats. Equal entries are not always repeated. The whole screen tested about 350,000 compounds, of which about 1,200 (0.34%) were called active. Another 3% or so got no clear call; they are omitted. The call rests on the fitted dose curve; in most records, active means well fitted inhibition curve with a large enough effect; inconclusive means small, poorly fitted or top-dose-only effect; inactive means no such curve, though single readings can be large or run the other way. This excerpt belongs to a sample that is enriched for actives. The source holds several records for some structures; these can differ, active in one and inactive in another.
# Molecular target: DNA repair nuclease/redox regulator APEX1 (Homo sapiens) (UniProt P27695)
# Sequence (P27695 whole entry, looked up): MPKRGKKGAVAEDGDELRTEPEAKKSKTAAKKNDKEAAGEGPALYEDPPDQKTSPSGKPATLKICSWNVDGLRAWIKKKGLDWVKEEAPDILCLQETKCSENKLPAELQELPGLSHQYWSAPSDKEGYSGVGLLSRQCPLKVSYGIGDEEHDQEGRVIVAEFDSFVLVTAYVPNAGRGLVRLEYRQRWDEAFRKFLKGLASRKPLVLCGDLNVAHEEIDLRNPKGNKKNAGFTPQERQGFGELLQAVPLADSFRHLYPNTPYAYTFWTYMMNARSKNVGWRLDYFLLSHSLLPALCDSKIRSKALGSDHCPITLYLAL
# Assay: qHTS Assay for Inhibitors of the Human Apurinic/apyrimidinic Endonuclease 1 (APE1); further: nearly all actives have a fitted effect of over 55% in size;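 on activity change, negative = inhibition: plate controls were vehicle for no effect and reference inhibitor for full effect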
# Conditions: recombinant APE1, TAMRA/BHQ-2 abasic DNA cleavage fluorescence; activity change, negative = inhibition: at 65.8 µM (top of the series)
# Text: The apurinic/apyrimidinic endonuclease APE1 is the primary mammalian enzyme responsible for the removal of abasic (or AP) sites in DNA and functions centrally in the base excision DNA repair (BER) pathway. […] Thus, targeting APE1 could improve the efficacy of current treatment paradigms by promoting selective sensitization or protection of diseased and normal cells, respectively.
# Inhibition of APE1 activity was screened by utilizing double-stranded short substrate containing tetrahydrofuran (THF) abasic site labeled with rhodamine-type fluorophore (TAMRA) at the 5'-end and with non-fluorescent Black Hole Quencher-2 (BHQ-2) at the opposing 3'-end. An increase in the fluorescence intensity due to incision of the abasic site by APE1 was used to measure the enzyme activity.
# NIH Chemical Genomics Center [NCGC]
# NIH Molecular Libraries Probe Centers Network [MLPCN]
# Assay Provider: David M. Wilson, III, National Institute on Aging, NIH
# Three uL of enzyme solution (0.75 nM APE1 final concentration) was dispensed to 1536-well Greiner black solid bottom plates. […] The plates were incubated for 15 min at room temperature, and then 1 uL of substrate solution (50 nM final concentration of TAMRA/BHQ-2) was added to start the reaction. The plates were immediately transferred into ViewLux High-throughput CCD imager (Perkin-Elmer) in order to measure the reaction progress in kinetic mode (three reads every 60 seconds) using 525 nm excitation and 598 nm emission fluorescence protocol. The fluorescence intensity difference between the third and the first time points was used to compute reaction progress. Results were normalized to buffer only columns and NSC13755 positive controls and negative control DMSO treated wells.
# Potency means the concentration at half of the fitted maximal effect.
Compound,"activity change, negative = inhibition",Potency
C#CCC(C(=O)OC)(C(=O)OC)C(C[N+](=O)[O-])c1ccccc1 (centres undefined),1.76% [at 12.4 µM] (inactive),–
CC(=O)OCC1OC(C#CCCCc2ccccc2)C=CC1OC(C)=O (centres undefined),10.7% [at 12.4 µM] (inactive) and -3.91% [at 12.4 µM] (inactive),–
CC(=O)OCC(=O)C1CCC2C3CCC4=CC(=O)CC[C@@]4(C)C3CC[C@]12C (some centres undefined),1.89% (inactive),–
CN1CCCC1CCO[C@@](C)(c1ccccc1)c1ccc(Cl)cc1 (some centres undefined),0.95% (inactive),–
CCC[C@@H]1C[C@@]1(CCC)C(NS(=O)(=O)c1cccc2cccnc12)c1ccc(Cl)cc1 (some centres undefined),14.7% (inactive),–
COC(=O)[C@@]1(Cc2ccc(F)cc2)[C@@H]2[C@@H](CC(=O)[C@H]2CC(=O)C(=O)N2CCCC2)CN1C(=O)c1ccccc1,-5.41% (inactive),–
Cc1ccccc1NC(=O)CN1C(=O)N/C(=C\c2cccn2-c2cccc(C(=O)O)c2)C1=O,–,3.16 µM (active)
C#CCOCCOCCOCCNc1nc(N2CCN(C(=O)C(Cc3ccc(O)cc3)n3cc(C(N)CC(C)C)nn3)CC2)nc(N2CCN(C(=O)C(Cc3ccc(O)cc3)n3cc(C(N)C(C)CC)nn3)CC2)n1 (centres undefined),–,31.6 µM (active)
CN1[C@H]2CC(OC(=O)[C@@H](CO)c3ccccc3)C[C@H]1[C@H]1O[C@H]12 (some centres undefined),-4.8% [at 21 µM] (inactive),–
C#CCOCCOCCOCCNc1nc(N2CCN(C(=O)[C@H](Cc3ccc(O)cc3)n3cc(C(N)CC(C)C)nn3)CC2)nc(N2CCN(C(=O)[C@H](CCC(=O)O)n3cc(C(N)[C@H](C)CC)nn3)CC2)n1 (some centres undefined),-11.9% (inactive),–
Cn1c(SCC(=O)N/N=C/c2ccc(O)c(O)c2)nc2ccccc21,-9.26% (inactive),–
C#CCOCCOCCOCCNc1nc(N2CCN(C(=O)[C@H](CCCCN)n3cc([C@@H](N)C(C)CC)nn3)CC2)nc(N2CCN(C(=O)[C@H](Cc3ccc(O)cc3)n3cc([C@@H](N)C(C)CC)nn3)CC2)n1 (some centres undefined),24.6% (inactive),–
COC(=O)[C@@]1(Cc2ccccc2)[C@H]2c3cc(C(=O)N4CCCC4)n(Cc4ccc(C)o4)c3C[C@H]2CN1C(=O)c1ccccc1,-5.54% (inactive),–
C=CC(COCc1ccccc1)N(Cc1ccccc1)S(=O)(=O)c1ccccc1Br (centres undefined),–,inactive
CC1=C2[C@@H](O)[C@H]([C@@H](C)C(=O)NCCC(C)C)CC[C@@]2(C)C=CC1=O,-2.86% (inactive),–
Cc1nccn1CC(=O)N/N=C/c1ccc(O)c(O)c1,–,25.1 µM (active)
CC(C)CN1CCc2nc(-c3ccccc3)c3c(c2C1)COC(C)C3 (centres undefined),8.68% [at 12.4 µM] (inactive),–
CCOc1cc(/C=N/NC(=O)CN2CCCCC2)ccc1O,32% (inactive),–
N#Cc1cccc(-c2ccc3ncnc(NCc4cccs4)c3c2)c1,0.81% (inactive),–
Cc1ccccc1NC(=O)CSC(=O)c1ccccc1,8.15% (inactive),–

Compound,"activity change, negative = inhibition",Potency
O=c1ccc2c(-c3ccccc3S(=O)(=O)O)c3ccc(O)c(O)c3oc-2c1O,–,0.0947 µM (active)
O=C(c1cccc(F)c1)N1CCC2(CCCN(Cc3ccncc3)C2)CC1,-0.987% (inactive),–
COc1c(O)c2c(=O)cc(OC)c3c4c(OC)cc(=O)c5c(O)c(OC)c6c(c(c1C[C@@](C)(O)[C@H]6C(C)=O)c23)c54,-10.2% (inactive),–
C=CCOC(=O)NC(c1ccc(F)c(F)c1)C(C(=O)COC)C(=O)OC (centres undefined),–,inactive
COC(=O)[C@@]1(Cc2ccccc2)[C@H]2c3cc(C(=O)N(C)C)n(CCSCCO)c3C[C@H]2CN1C(=O)c1ccccc1,-0.311% (inactive),–
COC(=O)C1=C(C(=O)OC)[C@@H]2N(C)c3ccccc3[C@@]23C[C@@H](C(=O)OC)N(S(=O)(=O)c2cccs2)C3=N1,-14.4% [at 12.4 µM] (inactive),–
COc1ccc(-c2oc3cc(OC)ccc3c2C(=O)c2ccc(C#N)cc2)cc1,-7.81% (inactive),–
C=CCCN(Cc1ccccc1)S(=O)(=O)c1ccccc1Br,–,inactive and 199 nM (active)
Cc1ccc(Cc2cnc(N)s2)o1,–,28.2 µM (active)
COC(=O)C1=C(C)N(Cc2ccccc2)C2=C3C(=O)N(c4ccccc4)C(=O)C3[C@@](O)(C(=O)OC)C(=O)N2C1c1ccccc1 (some centres undefined),-8.1% [at 12.4 µM] (inactive) and -10.6% [at 12.4 µM] (inactive),–
CC(C)C(N)C(=O)OCCOCn1cnc2c(=O)[nH]c(N)nc21 (centres undefined),3.96% (inactive),–
O=C1N/C(=C/c2cccn2-c2ccccc2)C(=O)N1c1cccc(Cl)c1,6.35% (inactive),–
C[C@@H]1O[C@@H](OC[C@H]2O[C@@H](Oc3cc(O)c4c(c3)O[C@H](c3ccc(O)c(O)c3)CC4=O)[C@H](O)[C@@H](O)[C@@H]2O)[C@H](O)[C@H](O)[C@H]1O,-10.7% (inactive),–
C=CCCN(C(Cc1ccccc1)C(=O)OC)S(=O)(=O)c1cc(Br)ccc1Br (centres undefined),-1.9% (inactive),–
Cc1ccc(-c2nn(CC(C)(C)C)c3ncnc(N)c23)cc1,-2.29% (inactive),–
Cc1ccc(CCC(=O)Nc2ncc(Cc3cc(Cl)ccc3Cl)s2)o1,-4.89% (inactive),–
Nc1ccc2nc3c(=O)[nH]c(=S)[nH]c3nc2c1,–,0.501 µM (active)
Nc1ncn(C2OC(CO)C(O)C2O)c(=O)n1 (centres undefined),-0.222% (inactive),–
CCCN1[C@H](C(=O)OC)C[C@@]2(O)[C@@H](O)[C@@H](O)[C@@H](O)C[C@@H]12,14.8% (inactive),–
